Molecules are shown by their SMILES. Where “and” joins values, the source holds several entries; their conditions need not be identical. Equal values may be shown once. Results filed as inconclusive are left out. Calls of active or inactive are those of the source. Calls follow the shape of the dose curve; as a rule, active = well fitted inhibition curve with a large enough effect; inconclusive = small, poorly fitted or top-dose-only effect; inactive = no such curve, though single readings can be large or run the other way.

Drawing on PubChem BioAssay (NCATS), this text covers Potency for five molecules.
Potency is read from the fitted curve at half-maximal effect.

A short description of the experiment: Primary qHTS for inhibitors of nuclear receptor binding SET domain protein 2 (NSD2) in an RCH-ACV wild type WT cells (2C) (AID 1645877). Also: nearly all actives have a fitted effect of over 70% in size. Conditions: RCH-ACV (leukaemia line) NSD2 WT (2C) viability, CellTiter-Glo, 72 h; series mostly up to 44.9 µM. For orientation: In qHTS, concentration-response curves come from the screen itself.
With `CN1CCN(Cc2ccc(NC(=O)Nc3ccc(Oc4cc(NC(=O)C5CC5)ncn4)cc3)cc2C(F)(F)F)CC1`, the Potency is 91.6 nM (active) and 186 nM (active).
As to `CNC(=O)c1nn(C)c2c1C(C)(C)Cc1cnc(Nc3ccc(N4CCN(C)CC4)cc3)nc1-2`, the Potency was 409 nM (active) and 417 nM (active).
For `COc1cc(Nc2ncc(F)c(Nc3ccc4c(n3)N(COP(=O)(O)O)C(=O)C(C)(C)O4)n2)cc(OC)c1OC` the value was 1.15 µM (active) and 5.17 µM (active) and 1.66 µM (active); for `COc1ccc(C(=O)CC2(O)C(=O)Nc3c(Cl)ccc(Cl)c32)cc1` (stereo not given), 1.83 µM (active).
The figure for `CC(C)c1nn(-c2c(Cl)cccc2Cl)c2nc(Cc3ccc(OCCO)cc3)[nH]c(=O)c12` is 25.8 nM (active) and 41.7 nM (active).
